# Data taken from PubChem BioAssay (NCI).
# The panel holds about 83,000 compounds, 20% with a hit somewhere; the sample as a whole holds those more often.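 Step 1: grow cells in 96-well plates. Step 2: add test compound at a single concentration. Step 3: incubate 48 h. Step 4: record percent growth.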 Unmarked numbers belong to inactive results. The source made the active and inactive calls. Rule for the calls: active = growth percent below 10; inactive = the rest.
# Tests used:
# Assay in all cases: NCI-60 one-dose screen, 48 h (100 = growth as untreated, 0 = no growth, -100 = all killed)
# Conditions in all cases: 10 µM unless noted
# [1] = system: HCT-15 colon
# [2] = system: HT29 colon
# [3] = system: SNB-75 CNS
# [4] = system: SNB-19 CNS
# [5] = system: U251 CNS
# [6] = system: PC-3 prostate
# [7] = system: UACC-62 melanoma
# [8] = system: LOX IMVI melanoma
# [9] = system: SK-MEL-28 melanoma
# [10] = system: SK-MEL-5 melanoma
SMILES,growth [1],growth [2],growth [3],growth [4],growth [5],growth [6],growth [7],growth [8],growth [9],growth [10]
CSCc1ncc(-c2ccc(C(F)(F)F)cc2)c(NC2CCCCCC2)n1,64.9% [25 µM],64.9% [25 µM],71.6% [25 µM],73.1% [25 µM],68.5% [25 µM],-5.89% [25 µM] (active),70.2% [25 µM],82.7% [25 µM],95.6% [25 µM],–
C/C=C(/C)C(=O)OC1C=C(CO)C(=O)C(OC(=O)C(C)(O)C(C)Cl)C1C(C)C (configuration not stated),-20.7% (active),-32.5% (active),20%,-1.69% (active),-50% (active),-24.8% (active),-77% (active),-75.4% (active),-48.9% (active),–
O=C(N/N=C\c1ccc(-c2ccc(Br)cc2)o1)c1cc2oc(-c3cccc(C(F)(F)F)c3)cc2[nH]1,84.5%,110%,72.3%,97.9%,84.1%,102%,–,86%,81.5%,102%
COc1cc(-c2c3c(cn2CCN2CCCCC2)-c2oncc2CC3)cc(OC)c1OC,98.3%,84%,81.4%,99.8%,101%,89.7%,–,97.7%,100%,98.3%
COC(=O)c1ccc(C(=Nc2ccc(N(C)C(=O)CN3CCN(C)CC3)cc2)c2c(O)[nH]c3ccc(C(=O)OC)cc23)cc1,27%,29.7%,24.6%,55.3%,29%,28.8%,–,38.5%,50.4%,36.4%
COC(=O)C(N)CC(C)C (configuration not stated),103%,102%,93.9%,100%,98%,97.9%,–,95.8%,108%,103%
C=C[C@]1(C)C=C2C(=O)[C@@]3(O)OC[C@@]4(CCCC(C)(C)C43O)C2(O)C(O)C1 (some centres not stated),12.9%,-68.6% (active),69.6%,99.3%,53.9%,55.2%,86.3%,12.2%,47.2%,–
COc1ccc(C2=NN(C(=O)c3cc(-c4ccc(C)cc4)nc4ccccc34)C(c3cc(-c4ccccc4)nn3-c3ccccc3)C2)cc1 (configuration not stated),82.6%,105%,88.3%,83%,85.3%,74.7%,–,80.6%,93.8%,97.8%
COc1ccc(/C=C(/C(=O)N2CCCCC2)c2cc(OC)c(OC)c(OC)c2)cc1,26.8%,5.67% (active),-15.6% (active),32%,26%,12.4%,36.5%,36.5%,54.1%,–
CCc1c(C)c2ccc(OCC(=O)N=Nc3c(O)[nH]c4ccccc34)c(C)c2oc1=O,-15% (active),-38.6% (active),30.7%,19.2%,-70.8% (active),-9.58% (active),22.8%,-37.8% (active),64.8%,–
CC(=O)Nc1nc(C)c(C(=O)N/N=C/N2CCCCC2)s1,111%,109%,81.6%,103%,105%,–,107%,103%,114%,113%
CC(=O)Nc1nc(C)c(C(=O)NNS(=O)(=O)c2ccccc2)s1,114%,118%,88.2%,105%,103%,–,109%,99.1%,125%,105%
O=C1C(Cl)=C(Nc2ccc(Nc3ccccc3)c(NC3=C(Cl)C(=O)c4ccccc4C3=O)c2)C(=O)c2ccccc21,56.2%,66.4%,81.3%,52.3%,33.5%,48%,39.4%,63.3%,113%,–
O=C(Nc1ccc(-n2cc(-c3ccncc3)c(-c3ccc(Cl)c(O)c3)n2)cc1)Nc1ccc(Cl)c(C(F)(F)F)c1,2.66% (active),-92.4% (active),-11.6% (active),27.4%,-31.4% (active),–,-25% (active),5.17% (active),-28.3% (active),-89.4% (active)
CN1CCN(Cc2ccc(NC(=O)c3ccc(C#Cc4c(N)ncc5ccc(F)cc45)cc3)cc2C(F)(F)F)CC1,-55.4% (active),-73.2% (active),-15.1% (active),-91.8% (active),-75.8% (active),-37.2% (active),–,-94.3% (active),-97.8% (active),–
CC(=O)Nc1nc(C)c(C(=O)N/N=C/N2CCOCC2)s1,105%,107%,101%,104%,101%,–,98.4%,106%,111%,112%
COc1cc(-c2nn(-c3ccc(NC(=O)Nc4ccc(Cl)c(C(F)(F)F)c4)cc3)cc2-c2ccncc2)ccc1Cl,9.82% (active),-24.4% (active),-0.838% (active),30.5%,-3.64% (active),–,6.01% (active),11.7%,18.2%,-58.2% (active)
O=C1c2ccccc2CCc2ccccc21,105%,103%,91.8%,100%,93.1%,–,95.6%,93.6%,106%,98.6%
CCCCCCCCCCN1CC2CCCCC2C1 (configuration not stated),35%,19.8%,66.3%,79.7%,53.4%,48.4%,89.4%,47.1%,90.6%,–
COC(=O)[C@@H]1[C@H](O)[C@H](C)[C@H](O)[C@H](C)/C=C\C=C(C)C(=O)Nc2c(C)c(OC(C)=O)c3c(c2O)C(=O)C(C)=C2OCOC(=C23)C(C)=C[C@@](C)(O)[C@H](O)[C@@H](C)[C@H]1OC(C)=O,118%,110%,86.6%,113%,111%,–,113%,104%,138%,103%
CCOC(=O)c1sc(NS(=O)(=O)c2ccccc2)nc1C,115%,124%,97.9%,107%,109%,–,103%,105%,123%,99.3%
CC(C)(C)c1cc(C[P+](c2ccc(Cl)cc2)(c2ccc(Cl)cc2)c2ccc(Cl)cc2)cc(C(C)(C)C)c1O,99.1%,56.9%,87.2%,98%,85.4%,70%,81.6%,–,88%,–
N#Cc1c2ncccc2c2nnc3cc(Cl)c(Cl)cc3n12,82.9%,95.2%,67.1%,101%,90.6%,–,90.8%,97.4%,80.9%,92.4%
CC(=O)/C(=C\c1c(-c2ccccc2)[nH]c2ccccc12)S(=O)(=O)c1ccccc1,13.5%,11.3%,-23.1% (active),53.7%,17.5%,–,13.6%,-33.3% (active),26.8%,9.11% (active)
CCN(CC)CCNc1ncnc2c1cnn2-c1ccc(Cl)cc1,34.8%,7.44% (active),74.4%,91.2%,75.5%,82%,–,60%,-40.4% (active),–
O=C(Nc1ccc(-n2cc(-c3ccncc3)c(-c3ccc(Cl)c(O)c3)n2)cc1)c1cc(Cl)cc(Cl)c1,11.1%,1.94% (active),16.4%,72.4%,41.9%,–,39.2%,40.3%,29.7%,-85.1% (active)
COc1ccc(/C=N/c2cc(C(C)(C)C)nn2-c2ccccc2)cc1,86.8%,99.9%,114%,94.6%,97.9%,–,86.7%,–,111%,98%
COc1ccc2oc(=O)cc(CN3C(=O)S/C(=C\c4ccc(Cl)cc4)C3=O)c2c1,92.3%,103%,98.7%,99%,101%,91.8%,83.1%,95.2%,101%,–
COc1ccc2cnc(N)c(C#Cc3cc(C(=O)Nc4ccc(CN5CCN(C)CC5)c(C(F)(F)F)c4)cnc3C)c2c1,43.5%,13.2%,-1.84% (active),80.5%,17.2%,16%,26.3%,12%,-72.5% (active),–
